Many of the other results were omitted from the sample, so the strongest signals are more common in it than they were.
Columns and labels:
Experiment in all cases: glycan array binding signal (z-score within array); higher = stronger binding
Details in all cases: glycan notation: IUPAC condensed, linker removed
[1] = target: Fuc(a1-2)Gal(b1-3)GalNAc(a1-3)[Fuc(a1-2)]Gal(b1-4)GlcNAc
Method in brief: (§1)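 Negative Z-scores can be read as non-binding. The Z-score is calculated within each array and then averaged across arrays of one protein sequence at different concentrations or buffers and across linkers. Arrays, 3228 in all, were curated from the Consortium for Functional Glycomics database and kept only where the protein sequence was available.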

[2] = target: Fuc(a1-2)Gal(b1-4)GlcNAc(b1-3)Gal(b1-4)GlcNAc(b1-2)Man(a1-3)[Fuc(a1-2)Gal(b1-4)GlcNAc(b1-3)Gal(b1-4)GlcNAc(b1-2)Man(a1-6)]Man(b1-4)GlcNAc(b1-4)GlcNAc
Method in brief: as §1

[3] = target: Fuc(a1-2)[Gal(a1-3)]Gal(b1-4)[Fuc(a1-3)]GlcNAc(b1-3)GalNAc
Method in brief: as §1

[4] = target: Fuc(a1-2)[GalNAc(a1-3)]Gal(b1-3)GalNAc(a1-3)[Fuc(a1-2)]Gal(b1-4)GlcNAc
Method in brief: as §1

[5] = target: Fuc(a1-2)[GalNAc(a1-3)]Gal(b1-4)GlcNAc(b1-2)Man(a1-3)[Fuc(a1-2)[GalNAc(a1-3)]Gal(b1-4)GlcNAc(b1-2)Man(a1-6)]Man(b1-4)GlcNAc(b1-4)GlcNAc
Method in brief: as §1

[6] = target: Fuc(a1-2)[GalNAc(a1-3)]Gal(b1-4)[Fuc(a1-3)]GlcNAc(b1-3)GalNAc
Method in brief: as §1

[7] = target: Fuc(a1-3)[Gal(b1-4)]Glc6S
Method in brief: as §1

[8] = target: Fuc(a1-3)[Gal(b1-4)]GlcNAc
Method in brief: as §1

[9] = target: Gal(a1-3)Gal(b1-3)[Fuc(a1-4)]GlcNAc(b1-2)Man(a1-3)[Gal(a1-3)Gal(b1-3)[Fuc(a1-4)]GlcNAc(b1-2)Man(a1-6)]Man(b1-4)GlcNAc(b1-4)GlcNAc
Method in brief: as §1

[10] = target: Gal(a1-3)Gal(b1-4)[Fuc(a1-3)]GlcNAc(b1-2)Man(a1-3)[Gal(a1-3)Gal(b1-4)[Fuc(a1-3)]GlcNAc(b1-2)Man(a1-6)]Man(b1-4)GlcNAc(b1-4)GlcNAc
Method in brief: as §1

[11] = target: Gal(b1-3)GalNAc(b1-3)Gal(a1-4)Gal(b1-4)Glc
Method in brief: as §1

[12] = target: Gal(b1-3)GalNAc(b1-4)[Neu5Ac(a2-3)]Gal(b1-4)Glc
Method in brief: as §1

[13] = target: Gal(b1-3)GlcNAc(b1-2)Man(a1-3)[Gal(b1-3)GlcNAc(b1-2)Man(a1-6)]Man(b1-4)GlcNAc(b1-4)GlcNAc
Method in brief: as §1

[14] = target: Gal(b1-3)GlcNAc(b1-3)Gal(b1-4)GlcNAc(b1-6)[Gal(b1-3)GlcNAc(b1-3)]Gal(b1-4)Glc
Method in brief: as §1

Gal(b1-3)GlcNAc6S = target: Gal(b1-3)GlcNAc6S
Method in brief: as §1

[15] = target: Gal(b1-3)[Fuc(a1-4)]GlcNAc(b1-6)GalNAc
Method in brief: as §1

[16] = target: Gal(b1-3)[GlcNAc(b1-6)]GalNAc
Method in brief: as §1

[17] = target: Gal(b1-3)[Neu5Ac(a2-6)]GlcNAc(b1-4)Gal(b1-4)Glc
Method in brief: as §1

[18] = target: Gal(b1-4)GlcNAc(b1-2)Man(a1-3)[Man(a1-6)]Man(b1-4)GlcNAc(b1-4)GlcNAc
Method in brief: as §1

[19] = target: Gal(b1-4)GlcNAc(b1-2)[Gal(b1-4)GlcNAc(b1-6)]Man(a1-6)[Gal(b1-4)GlcNAc(b1-2)Man(a1-3)]Man(b1-4)GlcNAc(b1-4)[Fuc(a1-6)]GlcNAc
Method in brief: as §1

[20] = target: Gal(b1-4)GlcNAc(b1-3)Gal(b1-3)GalNAc
Method in brief: as §1

[21] = target: Gal(b1-4)GlcNAc(b1-3)Gal(b1-4)GlcNAc(b1-3)Gal(b1-4)GlcNAc(b1-2)Man(a1-3)[Gal(b1-4)GlcNAc(b1-3)Gal(b1-4)GlcNAc(b1-3)Gal(b1-4)GlcNAc(b1-2)Man(a1-6)]Man(b1-4)GlcNAc(b1-4)GlcNAc
Method in brief: as §1

[22] = target: Gal(b1-4)GlcNAc(b1-3)Gal(b1-4)GlcNAc(b1-3)Gal(b1-4)GlcNAc(b1-3)Gal(b1-4)GlcNAc(b1-2)Man(a1-3)[Gal(b1-4)GlcNAc(b1-3)Gal(b1-4)GlcNAc(b1-3)Gal(b1-4)GlcNAc(b1-3)Gal(b1-4)GlcNAc(b1-2)Man(a1-6)]Man(b1-4)GlcNAc(b1-4)[Fuc(a1-6)]GlcNAc
Method in brief: as §1

[23] = target: Gal(b1-4)GlcNAc(b1-3)Gal(b1-4)GlcNAc(b1-3)Gal(b1-4)GlcNAc(b1-3)Gal(b1-4)GlcNAc(b1-3)Gal(b1-4)GlcNAc(b1-2)[Gal(b1-4)GlcNAc(b1-3)Gal(b1-4)GlcNAc(b1-3)Gal(b1-4)GlcNAc(b1-3)Gal(b1-4)GlcNAc(b1-3)Gal(b1-4)GlcNAc(b1-6)]Man(a1-6)[Gal(b1-4)GlcNAc(b1-3)Gal(b1-4)GlcNAc(b1-3)Gal(b1-4)GlcNAc(b1-3)Gal(b1-4)GlcNAc(b1-3)Gal(b1-4)GlcNAc(b1-2)Man(a1-3)]Man(b1-4)GlcNAc(b1-4)[Fuc(a1-6)]GlcNAc
Method in brief: as §1

Gal(b1-4)GlcNAc6P = target: Gal(b1-4)GlcNAc6P
Method in brief: as §1

Gal(b1-6)Gal = target: Gal(b1-6)Gal
Method in brief: as §1

Gal3S(b1-3)GalNAc = target: Gal3S(b1-3)GalNAc
Method in brief: as §1

Gal3S(b1-3)GlcNAc = target: Gal3S(b1-3)GlcNAc
Method in brief: as §1

Gal6S(b1-4)GlcNAc = target: Gal6S(b1-4)GlcNAc
Method in brief: as §1

[24] = target: GalNAc(a1-3)GalNAc(b1-3)Gal(a1-4)Gal(b1-4)Glc
Method in brief: as §1

[25] = target: GalNAc(b1-3)Gal(a1-4)Gal(b1-4)GlcNAc
Method in brief: as §1

[26] = target: Glc(a1-4)Glc(a1-4)Glc(a1-4)Glc
Method in brief: as §1

[27] = target: GlcNAc(b1-2)[GlcNAc(b1-4)]Man(a1-3)[GlcNAc(b1-4)][GlcNAc(b1-2)[GlcNAc(b1-6)]Man(a1-6)]Man(b1-4)GlcNAc(b1-4)[Fuc(a1-6)]GlcNAc
Method in brief: as §1

[28] = target: GlcNAc(b1-3)Gal(b1-4)GlcNAc(b1-3)Gal(b1-4)GlcNAc(b1-2)[GlcNAc(b1-3)Gal(b1-4)GlcNAc(b1-3)Gal(b1-4)GlcNAc(b1-6)]Man(a1-6)[GlcNAc(b1-3)Gal(b1-4)GlcNAc(b1-3)Gal(b1-4)GlcNAc(b1-2)Man(a1-3)]Man(b1-4)GlcNAc(b1-4)[Fuc(a1-6)]GlcNAc
Method in brief: as §1

[29] = target: GlcNAc(b1-3)Gal(b1-4)GlcNAc(b1-6)[GlcNAc(b1-3)]Gal(b1-4)GlcNAc
Method in brief: as §1

[30] = target: Man(a1-3)[Man(a1-6)]Man(a1-6)[Man(a1-3)]Man
Method in brief: as §1

[31] = target: Man(a1-3)[Man(a1-6)]Man(a1-6)[Man(a1-3)]Man(b1-4)GlcNAc(b1-4)GlcNAc
Method in brief: as §1

[32] = target: Neu5Ac(a2-3)Gal(b1-3)GlcNAc(b1-4)Gal(b1-4)Glc
Method in brief: as §1

Neu5Ac(a2-3)Gal(b1-4)Glc = target: Neu5Ac(a2-3)Gal(b1-4)Glc
Method in brief: as §1

[33] = target: Neu5Ac(a2-3)Gal(b1-4)GlcNAc(b1-3)GalNAc
Method in brief: as §1

[34] = target: Neu5Ac(a2-3)Gal(b1-4)[Fuc(a1-3)]GlcNAc(b1-6)[Gal(b1-3)]GalNAc
Method in brief: as §1

[35] = target: Neu5Ac(a2-6)Gal(b1-4)GlcNAc(b1-2)Man(a1-3)[Man(a1-6)]Man(b1-4)GlcNAc(b1-4)GlcNAc
Method in brief: as §1

[36] = target: Neu5Ac(a2-6)Gal(b1-4)GlcNAc(b1-3)Gal(b1-4)GlcNAc(b1-6)[Gal(b1-3)]GalNAc
Method in brief: as §1

[37] = target: Neu5Ac(a2-6)GalNAc(b1-4)GlcNAc6S
Method in brief: as §1

[38] = target: Neu5Ac(a2-8)Neu5Ac(a2-8)Neu5Ac
Method in brief: as §1

[39] = target: Neu5Gc(a2-3)Gal(b1-3)[Fuc(a1-4)]GlcNAc
Method in brief: as §1

[40] = target: Neu5Gc(a2-3)Gal(b1-4)GlcNAc
Method in brief: as §1

B1: SBD-G4S3-SBD (protein)
chain: MASIPSSASVQLDSYNYDGSTFSGKIYVKNIAYSKKVTVVYADGSDNWNNNGNIIAASFSGPISGSNYEYWTFSASVKGIKEFYIKYEVSGKTYYDNNNSANYQVSTGGGGSGGGGSGGGGSEFASIPSSASVQLDSYNYDGSTFSGKIYVKNIAYSKKVTVVYADGSDNWNNNGNIIAASFSGPISGSNYEYWTFSASVKGIKEFYIKYEVSGKTYYDNNNSANYQVST
glycan array binding signal (z-score) [1]: -0.396 | glycan array binding signal (z-score) [2]: -0.362 | glycan array binding signal (z-score) [3]: 0.033 | glycan array binding signal (z-score) [4]: 1.17 | glycan array binding signal (z-score) [5]: 6.16 | glycan array binding signal (z-score) [6]: 4.46 | glycan array binding signal (z-score) [7]: 2 | glycan array binding signal (z-score) [8]: -0.355 | glycan array binding signal (z-score) [9]: 7.53 | glycan array binding signal (z-score) [10]: 0.036 | glycan array binding signal (z-score) [11]: -0.324 | glycan array binding signal (z-score) [12]: -0.263 | glycan array binding signal (z-score) [13]: 4.15 | glycan array binding signal (z-score) [14]: -0.42 | glycan array binding signal (z-score) (Gal(b1-3)GlcNAc6S): -0.404 | glycan array binding signal (z-score) [15]: 4.38 | glycan array binding signal (z-score) [16]: -0.371 | glycan array binding signal (z-score) [17]: -0.092 | glycan array binding signal (z-score) [18]: -0.387 | glycan array binding signal (z-score) [19]: 4.53 | glycan array binding signal (z-score) [20]: -0.052 | glycan array binding signal (z-score) [21]: 1.38 | glycan array binding signal (z-score) [22]: 7.46 | glycan array binding signal (z-score) [23]: 8.43 | glycan array binding signal (z-score) (Gal(b1-4)GlcNAc6P): -0.348 | glycan array binding signal (z-score) (Gal(b1-6)Gal): -0.136 | glycan array binding signal (z-score) (Gal3S(b1-3)GalNAc): -0.369 | glycan array binding signal (z-score) (Gal3S(b1-3)GlcNAc): -0.406 | glycan array binding signal (z-score) (Gal6S(b1-4)GlcNAc): 4.01 | glycan array binding signal (z-score) [24]: -0.403 | glycan array binding signal (z-score) [25]: -0.37 | glycan array binding signal (z-score) [26]: 5.44 | glycan array binding signal (z-score) [27]: -0.39 | glycan array binding signal (z-score) [28]: -0.26 | glycan array binding signal (z-score) [29]: -0.406 | glycan array binding signal (z-score) [30]: -0.125 | glycan array binding signal (z-score) [31]: -0.351 | glycan array binding signal (z-score) [32]: -0.389 | glycan array binding signal (z-score) (Neu5Ac(a2-3)Gal(b1-4)Glc): -0.399 | glycan array binding signal (z-score) [33]: -0.327 | glycan array binding signal (z-score) [34]: 4.53 | glycan array binding signal (z-score) [35]: 0.556 | glycan array binding signal (z-score) [36]: -0.221 | glycan array binding signal (z-score) [37]: -0.365 | glycan array binding signal (z-score) [38]: -0.377 | glycan array binding signal (z-score) [39]: -0.366 | glycan array binding signal (z-score) [40]: -0.326

Source: the supplement of paper PMC8728848
